# Measurements taken from PubChem BioAssay (Tox21).
# “And” between values parts separate entries of the source, which are not always exact repeats. Identical values can stand only once. Records with an inconclusive call do not appear. The source made the active and inactive calls. Calls come from the whole dose curve; as a rule, active = well fitted cell-killing curve with a large enough effect in the repeat runs; inconclusive = weak or mixed curves, or effect the other way; inactive = no such curve, though single readings can be large or run the other way.
# Test: qHTS assay to identify small molecule agonists of the vitamin D receptor (VDR) signaling pathway - cell viability counter screen (AID 743224); note: nearly all actives have a fitted effect of over 50% in size
# Conditions: VDR-bla HEK293T viability, CellTiter-Glo luminescence, 16 h; series mostly up to 62.6 µM; activity change, negative = cytotoxicity: at the top concentration
# Excerpt: U.S. Tox21 Program National Center for Advancing Translational Sciences [NCATS] NIH Chemical Genomics Center [NCGC] U.S. Environmental Protection Agency [EPA] National Institutes of Environmental Health Sciences [NIEHS] National Toxicology Program [NTP] U.S. Food and Drug Administration [FDA] Tox21 Assay Overview: The vitamin D receptor (VDR), a member of nuclear hormone receptor superfamily, plays a critical role in calcium homeostasis and bone metabolism. It is also involved in cell differentiation and growth, and thrombogenicity. […] The cytotoxicity of the Tox21 compound library against the VDR-bla cell line was tested in parallel by measuring the cell viability using CellTiter-Glo assay (Promega, Madison, WI) in the same wells.
# Tox21 Assay Protocol Summary: VDR-bla cells were dispensed at 2,000 cells/6 uL/well into black wall/clear-bottom 1536-well plates using a Multidrop Combi (Thermo Fisher Scientific, Waltham, MA) dispenser. After the assay plates were incubated at a 37C and 5% CO2 for 4 h, 23 nL of compounds dissolved in DMSO, positive controls or DMSO only was transferred to the assay plate by a Pintool station (Kalypsys, San Diego, CA). The plates were incubated at 37C and 5% CO2 for 16 h. After 1 uL of LiveBLAzerTM B/G FRET substrate was added using a Bioraptr Flying Reagent Dispenser (FRD) workstation (Beckman Coulter, Indianapolis, IN, USA), the plates were incubated at room temperature for 2 h, and fluorescence intensity was measured by an Envision plate reader (PerkinElmer, Shelton, CT). For cell viability readout that measures cytotoxicity, 3 ul/well of CellTiter-Glo reagent was added into the assay plates using a FRD. After 30 min incubation at room temperature, the luminescence intensity in the plates was measured using a ViewLux (PerkinElmer) plate reader.
# % is set by controls: 0 for no effect and ±100 for the full control effect; potency is the fitted concentration of half-maximal effect.
Compound,"activity change, negative = cytotoxicity",Potency
CCCCC(CC)COC(=O)c1ccccc1C(=O)OCC(CC)CCCC (stereo not given),14.3% [at 81.1 µM] (inactive),
CCN(CC)C(=O)N[C@@H]1C=C2c3cccc4[nH]cc(c34)C[C@@H]2N(C)C1,15.5% (inactive),
O=C(O)[C@H](O)[C@@H](O)C(=O)O,11.5% (inactive),
CC(Cc1ccc(O)cc1)NCC(O)c1cc(O)cc(O)c1 (stereo not given),4.46% (inactive),
O=[N+]([O-])c1ccc(Cl)c(Cl)c1Cl,18.3% (inactive),
CCCCc1ccccc1,11.1% (inactive),
COP(=S)(OC)Oc1ccc([N+](=O)[O-])c(C)c1,-2.77% (inactive),
CCCCn1cc[n+](C)c1 (tested in a mixture with another compound),-7.9% (inactive),
CCc1cccc(C)c1N(C(=O)CCl)[C@@H](C)COC,8.72% (inactive),
CCC[CH2][Sn]([CH2]CCC)([CH2]CCC)[O][Sn]([CH2]CCC)([CH2]CCC)[CH2]CCC,,0.603 µM (active)
CC(=O)C(Cl)C(=O)N(C)C (stereo not given),-27.4% (inactive),
COc1c2c(cc3c1OCO3)CCN(C)C2,13.3% (inactive),
Cc1ccc(C)c2ccccc12,2.86% (inactive),
COc1ccc2c(c1OC)C(=O)O[C@@H]2[C@H]1c2cc3c(cc2CCN1C)OCO3,8.31% (inactive),
CC(C)N(C(=O)SC/C(Cl)=C/Cl)C(C)C,0.39% [at 81.1 µM] (inactive),
CC1CCCC1,-6.64% (inactive),
CC(C)NCC(O)c1ccccc1Cl (stereo not given),10.1% (inactive),
CCN(CC)CCN1C(=O)CN=C(c2ccccc2F)c2cc(Cl)ccc21,0.892% (inactive),
N#Cc1sc2c(=O)c3ccccc3c(=O)c=2sc1C#N,,4.9 µM (active)
CC(C)[C@@H](Nc1ccc(C(F)(F)F)cc1Cl)C(=O)OC(C#N)c1cccc(Oc2ccccc2)c1 (stereo not given in full),0.576% (inactive),

Compound,"activity change, negative = cytotoxicity",Potency
C=Cc1cccc(CCl)c1,0.0552% [at 81.1 µM] (inactive),
CN(C)C(=S)SSC(=S)N(C)C,,85.9 nM (active) and 27.5 nM (active) and 188 nM (active)
C[C@@H]1CC2=CC(=O)CC[C@@H]2[C@H]2CC[C@@]3(C)[C@@H](CC[C@]3(C)O)[C@@H]21,-0.791% (inactive),
Clc1ccc(C(c2ccc(Cl)cc2)C(Cl)Cl)cc1,,49.8 µM (active) and 38.9 µM (active)
CCCCn1cc[n+](C)c1.[Cl][Fe-]([Cl])([Cl])[Cl],0.437% (inactive),
CSC(=O)c1c(C(F)F)nc(C(F)(F)F)c(C(=O)SC)c1CC(C)C,,43.4 µM (active)
CCOP(=O)(OCC)Oc1nc(Cl)c(Cl)cc1Cl,,4.34 µM (active)
S=C=Nc1ccccc1,-1.41% [at 81.1 µM] (inactive),
O=C(O)CCCCCCNC1c2ccccc2CCc2ccccc21,7.74% (inactive),
Oc1cc(Cl)cc(Cl)c1,1.53% [at 81.1 µM] (inactive),
CCC(C)Br (stereo not given),3.04% [at 81.1 µM] (inactive),
CNC(=O)/C=C(\C)OP(=O)(OC)OC,15.4% (inactive),
CN=C=O,-19.5% [at 81.1 µM] (inactive),
N#CCCl,0% [at 81.1 µM] (inactive),
COC(=O)c1ccccc1S(=O)(=O)NC(=O)Nc1nc(C)nc(OC)n1,-4.56% (inactive),
CC[C@H](C)[C@H]1O[C@]2(C=C[C@@H]1C)C[C@@H]1C[C@@H](C/C=C(\C)[C@@H](O[C@H]3C[C@H](OC)[C@@H](O[C@H]4C[C@H](OC)[C@@H](NC)[C@H](C)O4)[C@H](C)O3)[C@@H](C)/C=C/C=C3\CO[C@@H]4[C@H](O)C(C)=C[C@@H](C(=O)O1)[C@]34O)O2,,3.09 µM (active)
COCCC#N,12.3% (inactive),
CNC(C)(C)Cc1ccccc1,3.55% (inactive),
S=C=NCCc1ccccc1,-23.2% (inactive),
CCOP(=O)(Sc1ccccc1)Sc1ccccc1,-11.9% (inactive),
